Molecules are shown by their SMILES. Among all 69,000 compounds or so, about 8,600 (12%) showed an effect of 50% or more. The list comes from a sample in which strong results are over-represented; it also holds similar structures and randomly drawn compounds.

Results on 67 compounds are retold here after ChEMBL document CHEMBL4513216, “Probing the Open Global Health Chemical Diversity Library for Multistage-Active Starting Points for Next-Generation Antimalarials” (ACS Infect Dis, 2020).

The assay concerns Plasmodium berghei. The experiment in a line: Screen against P. berghei liver stage (PbLuc), transformed with Luciferase, at 10uM. Particulars: tested at 10 uM. The class given is functional, HepG2.
For `O=C(COc1coc(CN2CCCCC2)cc1=O)NCc1ccccc1`, the INHIBITION is 9.48%.
On to `COc1ccc(CCNC2CCCN(Cc3noc(C)n3)C2)cc1` (configuration not stated), for which the INHIBITION is 35.9%.
Regarding `Cc1nccn1C1CCCN(C(=O)c2cccc(-n3cccc3)c2)C1` (configuration not stated), the INHIBITION was 43.2%.
As to `CN1CCN(C[C@@H]2CN(Cc3c(Cl)cncc3Cl)C[C@@H]2CO)CC1`, the INHIBITION amounted to -56.2%.
`CC(C)N1CCOCC2(CN(Cc3nccs3)CCO2)C1` (configuration not stated): the INHIBITION worked out at 10.3%.
On to `Cc1nc(CSCCC(=O)Nc2cccc(N3CCNC3=O)c2)cs1`, for which the INHIBITION amounted to -24.6%.
Turning to `Cn1ccc(C(=O)N2CCOC3(COCCN(CC4CC4)C3)C2)n1` (configuration not stated), the INHIBITION was -25.1%.
For the compound `O=S(=O)(Nc1ccc(Oc2ccc3c(c2)OCO3)cc1)N1CCCCC1`, the INHIBITION amounted to 52.7%.
Take `Cc1nn(C)c2cn(C(C)C(=O)NCc3ccc(F)cc3)nc12` (configuration not stated): the INHIBITION stood at 19.3%.
Take `CCn1ncc2c1C(COC)CN(Cc1ccsc1)C2` (configuration not stated): the INHIBITION is listed as 62.6%.
`CCc1ncc(C(=O)N(CC)CCOC)cn1`: the INHIBITION was found to be 29.2%.
The figure for `CCC[C@H]1CN(c2nccc(OC)n2)C[C@@H]1NS(=O)(=O)N(C)C` is 56.6%.
For `Cc1cc(=O)c(C(=O)N2CCCCC2c2ccc(F)cc2)c[nH]1` (configuration not stated) the value was -4.37%; for `CC(Nc1c(F)cc(C#N)cc1F)c1cccc(S(N)(=O)=O)c1` (configuration not stated), -68.1%; for `Cn1c(=O)c2c(n3ncnc13)NC(=O)CC2c1cccc(F)c1` (configuration not stated), 41.6%.
For `Cc1ccc(-c2nc(CN3CCCC3Cn3cncn3)cs2)o1` (configuration not stated) the value was -15.5%.
In the case of `O=C(Cc1cccnc1)NCCS(=O)(=O)c1ccccc1F`, the INHIBITION was 33.7%.
In the case of `CC[C@@H]1N(Cc2ccc(C)s2)CCC[C@]12CCC(=O)N2C`, the INHIBITION worked out at -24.5%.
On to `CNC(=O)N1C[C@@H]2C[C@H](C(=O)NCc3cccnc3)[C@H](C1)O2`, for which the INHIBITION is given as 7.65%.
Take `Cc1occc1CNC(=O)N1CCC(Cc2cnn(C)c2)C1` (configuration not stated): the INHIBITION is on record as -24.15%.
The figure for `CC(NC(=O)NCCC1=CCCCC1)c1nncn1C` (configuration not stated) is 15.7%.
Consider `COc1ccc(N(C(=O)Cc2ccc(C)nc2)C(C)C)cc1F`, for which the INHIBITION is -75%.
Consider `CCN(CC1CN(CCc2ccccn2)CCO1)c1cccnn1` (configuration not stated), for which the INHIBITION was -14.2%.
For `Cc1cn2nc(N3CCn4c(nnc4C(C)C)C3)sc2n1`, the INHIBITION is reported as 7.81%.
Take `CC(C)NC(=O)N1CCC2(CC(=O)N(c3cccc(F)c3)C2)C1` (configuration not stated): the INHIBITION is recorded as 7.65%.
Regarding `Clc1cccc(C(CNCc2cccnc2)N2CCOCC2)c1` (configuration not stated), the INHIBITION is recorded as 23.2%.
On to `c1cnc(N2CCO[C@H]3CN(CC4CCC4)C[C@H]32)cn1`, for which the INHIBITION was 62%.
As for `Cc1cccc(NC(=O)C(C)Oc2ccc3c(c2)OCO3)n1` (configuration not stated), the INHIBITION was 53.7%.
In the case of `Cc1ccn2ncc(C(=O)N3CCCC(n4ccnc4C)C3)c2n1` (configuration not stated), the INHIBITION is -31.5%.
As for `Cc1ccc2c(c1)CN(C(=O)c1cccs1)C(CN(C)C)CO2` (configuration not stated), the INHIBITION stood at -10.5%.
Consider `CC(C)Cc1cc(NC(=O)c2n[nH]c3ccccc23)n(C)n1`, for which the INHIBITION is 56.6%.
The figure for `CN(C)CC(=O)N1Cc2nnn(C)c2C(COCC2CC2)C1` (configuration not stated) is 24%.
For `Cn1ccnc1CN(CCCO)CC(F)(F)F` the value was 54.8%.
Turning to `CCC[C@@H]1CN(Cc2c[nH]nc2-c2ccc(F)cc2)C[C@H]1NS(C)(=O)=O`, the INHIBITION is on record as 27.4%.
For `CCN(CC)C(=O)c1nc2c(s1)CCN(C(=O)CCC(=O)OC)CC2` the value was 12.7%; for `Cc1oncc1C(=O)N1CCC2(CCN(Cc3cccnc3)C2=O)C1` (configuration not stated), 5.41%.
Consider `Cc1cccc(C(=O)N2CCC[C@]3(C[C@@H](OCC4CC4)CO3)C2)n1`, for which the INHIBITION turned out to be 52%.
Take `CC(=O)N1N=C(COc2ccc3c(c2)OCO3)OC1c1cccc(Cl)c1` (configuration not stated): the INHIBITION stood at 61.5%.
On to `COc1ccccc1C(=O)NS(=O)(=O)c1cncc(Br)c1`, for which the INHIBITION was 28.3%.
Take `Cc1nc(CN)cc(N2CCC(O)(c3ccc(Cl)cc3)CC2)n1`: the INHIBITION is 3.82%.
For `Cc1cccc(OCCNC(=O)Cn2ccc(C)cc2=O)c1` the value was 28.7%.
For the compound `Cc1cnc(C)c(N2CCC(c3nnc(CN(C)C)n3C3CC3)CC2)n1`, the INHIBITION came to 77.8%.
For `COCCN(C)C[C@@H]1CN(c2cc(C)nc3ccccc23)C[C@@H]1CO`, the INHIBITION is on record as -34.8%.
On to `Cn1cc(Cl)cc1C(=O)N1CCN(CCc2cccs2)CC1`, for which the INHIBITION was determined as 23.73%.
`CCC(CC)C(=O)NC1CCCc2nc(N3CCOCC3)ncc21` (configuration not stated): the INHIBITION worked out at 7.52%.
As to `CCCc1noc(CN2CCCC2c2c(C)nn(C)c2OC)n1` (configuration not stated), the INHIBITION is given as 42.9%.
For `O=C(c1cscn1)N1CC[C@H]2C[C@@H](c3ccncn3)O[C@@H]2C1` the value was 43.9%.
For `COc1ccccc1S(=O)(=O)N1CCN(C)[C@@H]2CS(=O)(=O)C[C@@H]21` the value was 39.6%; for `O=C(CCN1CCN(c2ccc3nncn3n2)CC1)N1CCCCC1`, -19.9%.
For `Cc1csc(N2CCCN(C(=O)C(C)n3cncn3)CC2)n1` (configuration not stated), the INHIBITION was determined as 17.4%.
For `COCC(=O)NC(C)c1cccc(Br)c1` (configuration not stated), the INHIBITION stood at -60.9%.
In the case of `O=C1CC2(CCNCC2)C(=O)N1Cc1ccc(F)cc1`, the INHIBITION is listed as 16.1%.
The figure for `COCc1ccccc1C(=O)N1CCCC1Cn1nc(C)cc1C` (configuration not stated) is -72.745%; for `Cc1ccc2ncccc2c1CN1CC[C@H](N(C)C)[C@H](CCC(=O)O)C1` it is -102%; for `c1csc(CN2CCn3c(Cn4cncn4)cnc3C2)c1` it is 20.6%.
On to `Cc1occc1C(=O)N1CCO[C@H]2[C@H](Oc3cccnc3)CC[C@@H]21`, for which the INHIBITION is 18.6%.
With `Cc1n[nH]c(-c2ccc(NC(=O)C(C)(C)N3CCN(C)CC3)cc2)n1`, the INHIBITION is -25.6%.
Turning to `CN(C)Cc1cnc2n1CCN(C(=O)NCc1ccccc1)CC2`, the INHIBITION came out at 21.6%.
For `Cc1cnn(C2CCCN(C(=O)CCc3nccs3)C2)c1` (configuration not stated) the value was 63.9%; for `Cc1ccccc1N1CC(c2nnc(N)s2)CC1=O` (configuration not stated), -37.1%.
With `Cc1cc(N2CCN(C(=O)Cc3ccc4c(c3)OCO4)CC2)cc(C)n1`, the INHIBITION is on record as 52.2%.
Regarding `Cc1cc(NC(=O)c2ccccc2Br)n(C)n1`, the INHIBITION was found to be 53.2%.
Turning to `CCOc1ccnc(N2CCN(C(=O)c3ccoc3C)CC2)n1`, the INHIBITION is on record as -13.5%.
With `Cc1noc(-c2ccc(N(C)Cc3ccncn3)nc2)n1`, the INHIBITION was determined as 26.4%.
As for `CCC(CO)N(Cc1cccs1)C(=O)CSC` (configuration not stated), the INHIBITION was -36.3%.
As to `O=C(NCc1ccc2c(c1)OCO2)[C@@H]1C=CCN1c1ncccn1`, the INHIBITION is reported as -0.232%.
For `CCNc1cc2c(nn1)CCN(C(=O)c1cc3cc(C)ccc3o1)C2`, the INHIBITION is recorded as 68.8%.
